Consider 27 compounds from PubChem BioAssay AID1224904 (Broad Institute, 2016).

The assay is described as follows: inhibitors of DUX4-driven ZSCAN4 reporter expression, primary screen, 293T cells, Gaussia and Italica luciferase (AID 1224904).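 On activity change, negative = inhibition: 0% = median of neutral control wells and -100% = median of positive control wells.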 The settings on record: 293T-iDUX4 ZSCAN4-Gaussia luciferase reporter, 24 h, stronger effect = lower value, concentration not given here; for Gaussia minus Italica difference: measured here: selective DUX4 reporter inhibition.
Where [1] appears, read: measured here: Italica tet-on control reporter.

Molecules are shown by their SMILES. Out of some 37,000 compounds screened, about 290 (0.78%) were called active. Not shown: some 10% with an inconclusive outcome.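 How the source made its calls: active means mean inhibition of at least 10% in the main channel, exceeding the control channel by a set limit; inconclusive means inhibition of 10% or more but channel gap under a set limit; inactive means mean inhibition below 10%.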 Only a selection was taken, and actives are over-represented in it overall.

Consider `O=C(Cc1ccccc1)N1C[C@H]2[C@@H](c3ccccc31)[C@H](CO)N2C(=O)C1CCOCC1`, for which the activity change, negative = inhibition was -0.397% (inactive) and the Gaussia minus Italica difference was 3.16%. Besides, the activity change, negative = inhibition under setting [1] amounted to -3.56%.
Regarding `C[C@@H](NC(=O)C[C@H]1CC[C@@H](NC(=O)Cc2ccccn2)[C@@H](CO)O1)c1ccccc1`, the activity change, negative = inhibition is 14.3% (inactive) and the Gaussia minus Italica difference was 12.6%. Under setting [1], the activity change, negative = inhibition was found to be 1.74%.
For `CC(C)NC(=O)N1C[C@@H]2[C@H](c3ccccc31)[C@H](CO)N2C(=O)C1CCCC1`, the activity change, negative = inhibition was -2.38% (inactive) and the Gaussia minus Italica difference was -0.893%. For the same compound, under setting [1], the activity change, negative = inhibition was determined as -1.49%.
As for `CC(C)OC(=O)N(C)C[C@@H]1OCc2ccccc2-c2c(n(C)c3ccccc23)C(=O)N([C@H](C)CO)C[C@H]1C`, the activity change, negative = inhibition is -4.14% (inactive) and the Gaussia minus Italica difference is -3.24%. Besides, under setting [1], the activity change, negative = inhibition was determined as -0.897%.
With `CN1C(=O)c2cc(NC(=O)c3ccc(Cl)cc3)ccc2OC[C@@H]2O[C@@H](CC(=O)O)CC[C@H]21`, the activity change, negative = inhibition was 3.27% (inactive) and the Gaussia minus Italica difference came to 0.834%. Further, the activity change, negative = inhibition under setting [1] was 2.43%.
Turning to `CCNC(=O)C[C@@H]1CC[C@@H]2[C@H](COC[C@H](O)CN2S(=O)(=O)c2ccc(Oc3ccccc3)cc2)O1`, the activity change, negative = inhibition is 1.12% (inactive) and the Gaussia minus Italica difference worked out at -1.02%. Also, under setting [1], the activity change, negative = inhibition came out at 2.14%.
Turning to `O=C(C[C@@H]1CC[C@H]2[C@@H](COC[C@@H](O)CN2C(=O)Nc2ccc(Cl)cc2)O1)NC1Cc2ccccc2C1`, the activity change, negative = inhibition was 3.16% (inactive) and the Gaussia minus Italica difference was -7.28%. For the same compound, the activity change, negative = inhibition under setting [1] came out at 10.4%.
`COc1cccc(C#Cc2ccc3c(c2)[C@@H]2[C@@H](CCN2S(=O)(=O)c2ccc(C)cc2)[C@@H](CO)N3)c1`: the activity change, negative = inhibition was 8.73% (inactive) and the Gaussia minus Italica difference was -3.21%. The activity change, negative = inhibition under setting [1] worked out at 11.9%.
Consider `O=C(Cc1ccccc1)N1C[C@@H]2[C@H](c3ccccc31)[C@@H](CO)N2C(=O)C1CCOCC1`, for which the activity change, negative = inhibition was 1% (inactive) and the Gaussia minus Italica difference was -1.15%. Further, the activity change, negative = inhibition under setting [1] came out at 2.15%.
On to `CCN(C[C@@H]1[C@H](c2ccccc2)[C@@H](CO)N1CC1CC1)C(=O)c1ccccn1`, for which the activity change, negative = inhibition is -3.34% (inactive) and the Gaussia minus Italica difference was -1.49%. For the same compound, under setting [1], the activity change, negative = inhibition amounted to -1.85%.
With `COc1ccc(CNC(=O)C[C@H]2C[C@@H]3c4cc(NC(=O)NC5CCCC5)ccc4O[C@@H]3[C@H](CO)O2)cc1`, the activity change, negative = inhibition was 8.81% (inactive) and the Gaussia minus Italica difference was 1.96%. The activity change, negative = inhibition under setting [1] was 6.85%.
Regarding `COc1ccccc1C#Cc1cnc2c(c1)C(=O)N([C@@H](C)CO)C[C@@H](C)[C@H](CN(C)C(=O)CN(C)C)O2`, the activity change, negative = inhibition is -1.64% (inactive) and the Gaussia minus Italica difference was found to be 2.47%. The activity change, negative = inhibition under setting [1] stood at -4.12%.
As to `CCCNC(=O)N1C[C@@H](O)COC[C@H]2O[C@H](CC(=O)N3CCC(Cc4ccccc4)CC3)CC[C@@H]21`, the activity change, negative = inhibition was -2.96% (inactive) and the Gaussia minus Italica difference amounted to -0.719%. Also, the activity change, negative = inhibition under setting [1] was determined as -2.25%.
With `CCCN1C[C@@H](C)[C@H](OC)CN(C)C(=O)c2ccc(NC(=O)C3CCOCC3)cc2OC[C@@H]1C`, the activity change, negative = inhibition was 2.85% (inactive) and the Gaussia minus Italica difference worked out at -3.36%. Besides, the activity change, negative = inhibition under setting [1] is 6.21%.
Take `CC(C)CN(C[C@@H]1N[C@@H](CO)[C@H]1c1ccccc1)C(=O)CN(C)C`: the activity change, negative = inhibition is 0.487% (inactive) and the Gaussia minus Italica difference was -0.462%. The activity change, negative = inhibition under setting [1] turned out to be 0.95%.
Turning to `Cc1ccc(S(=O)(=O)N(C)C[C@H]2OCc3ccccc3-c3ccccc3C(=O)N([C@@H](C)CO)C[C@@H]2C)cc1`, the activity change, negative = inhibition is 10.1% (inactive) and the Gaussia minus Italica difference was 7.63%. For the same compound, the activity change, negative = inhibition under setting [1] is 2.48%.
In the case of `COCC(=O)N1CC2(C1)[C@H](c1ccc(-c3cccc(F)c3)cc1)[C@@H](CO)N2C(=O)COC`, the activity change, negative = inhibition is 6.28% (inactive) and the Gaussia minus Italica difference was 3.04%. In addition, the activity change, negative = inhibition under setting [1] is 3.24%.
For the compound `C[C@@H](NC(=O)[C@@H]1[C@@H](CO)[C@@H]2Cn3c(ccc(C4=CCCCC4)c3=O)[C@@H]2N1C)c1ccccc1`, the activity change, negative = inhibition was 3.54% (inactive) and the Gaussia minus Italica difference was 2.15%. Further, the activity change, negative = inhibition under setting [1] was 1.39%.
Take `Cn1cnc(CCNC(=O)C[C@H]2CC[C@H]3[C@@H](COC[C@H](O)CN3C(=O)C3CCCC3)O2)c1`: the activity change, negative = inhibition was 4.42% (inactive) and the Gaussia minus Italica difference was 6.41%. Also, the activity change, negative = inhibition under setting [1] stood at -1.98%.
For `O=C(NCC1CC1)[C@@H]1[C@@H](CO)[C@@H]2Cn3c(ccc(-c4ccncc4)c3=O)[C@@H]2N1Cc1cocn1`, the activity change, negative = inhibition was -0.331% (inactive) and the Gaussia minus Italica difference is 1.11%. The activity change, negative = inhibition under setting [1] was determined as -1.44%.
As for `C[C@@H]1CN([C@H](C)CO)C(=O)c2c(c3ccccc3n2C)-c2ccccc2CO[C@@H]1CN(C)Cc1ccccc1C(F)(F)F`, the activity change, negative = inhibition is -42% (active) and the Gaussia minus Italica difference is -36.9%. Further, the activity change, negative = inhibition under setting [1] was -5.06%.
On the same counts, the results for `COc1ccc(S(=O)(=O)N2CC[C@@H]3[C@@H](CO)Nc4ccc(C#Cc5cccnc5)cc4[C@@H]32)cc1` are 2.41% (inactive), 10.4% and -7.96%.
The matching figures for `CCCNC(=O)C[C@H]1CC[C@H]2[C@@H](COc3ccc(NC(=O)Nc4c(C)noc4C)cc3C(=O)N2C)O1`: 1.35% (inactive), -0.269% and 1.62%.
For the compound `CO[C@H]1CN(C)C(=O)c2ccc(NS(C)(=O)=O)cc2OC[C@@H](C)N(Cc2ccccc2)C[C@@H]1C`, the activity change, negative = inhibition is 3.45% (inactive) and the Gaussia minus Italica difference is 1.71%. Further, under setting [1], the activity change, negative = inhibition is 1.74%.
Regarding `O=C(CN1CCOCC1)N1C[C@@H]2N[C@H](C1)C2c1ccc(-c2ccncc2)cc1` (some centres not stated), the activity change, negative = inhibition was 15.1% (inactive) and the Gaussia minus Italica difference was -4.83%. Besides, the activity change, negative = inhibition under setting [1] amounted to 19.9%.
On the same counts, the results for `COc1ccccc1CN1CC[C@@H]2[C@@H](CO)Nc3ccc(C#Cc4ccccc4)cc3[C@@H]21` are -0.512% (inactive), -16.5% and 16%.
For `CC=Cc1ccc2n(c1=O)C[C@@H]1[C@@H](CO)[C@H](C(=O)NCCC)[C@H]2N1C(=O)C1CC1` (mixture of isomers), the activity change, negative = inhibition was 3.79% (inactive) and the Gaussia minus Italica difference was -1.71%. Further, the activity change, negative = inhibition under setting [1] was 5.5%.
